# Laboratory results taken from PubChem BioAssay AID463173 (ICCB-Longwood Screening Facility, Harvard Medical School, 2010).
# Among all 52,000 compounds or so, about 4,300 (8.3%) were called active. This is one part of a sample in which actives are shown more often than they occur. No stated cut-off is given here; in the data, active means survival mostly below about 52% (no sharp cut-off); inactive means mostly above about 56%.
# Test system: DeltatarO mutant
# Experiment: growth inhibition of S. aureus wild type versus tarO mutant, primary screen, teichoic acid synthesis inhibitors, RN4220, OD600 (AID 463173)
# Settings: OD600, 18 h, stronger effect = lower value, screened at 18.75 µg/mL (by protocol)
row,SMILES,survival
1,COc1cc(C(=O)N2CCc3ccccc32)cc(OC)c1OC,104% (inactive)
2,Cc1ccc(NS(=O)(=O)c2ccc3c(c2)[C@H]2C=CC[C@H]2[C@@H](c2ccc(F)cc2)N3)cc1C,58% (inactive)
3,Cc1ccc(C(=O)Nc2ccc(-c3nc4ccccc4s3)c(O)c2)c(C)c1,84% (inactive)
4,Cc1ccc(CNC(=O)CN2CCCN(Cc3ccc(F)cc3)S2(=O)=O)cc1,67% (inactive)
5,COc1cccc(C(=O)Nc2nc(-c3nnn(-c4ccccc4C(F)(F)F)c3C)ns2)c1,87% (inactive)
6,Cc1ccc(CNc2nc(-c3ccco3)nn2S(=O)(=O)c2ccc3ccccc3c2)cc1,115% (inactive)
7,CCOC(=O)C1CCN(C(=O)Cn2ncc3c([nH]c4ccc(C)cc43)c2=O)CC1,72% (inactive)
8,CCOC(=O)c1c(NC(=O)COc2ccc(C)cc2C(C)(C)C)sc2c1CCC(C)C2 (stereo not given),55% (inactive)
9,COc1ccc(N2CCN(c3ncnc4c3cnn4-c3ccc(C)c(Cl)c3)CC2)cc1,96% (inactive)
10,CCc1ccccc1N1CC(c2nc3ccccc3n2CCC2CCCCC2)CC1=O (stereo not given),10% (active)
11,Cn1nc(C(=O)N2CCN(c3ccccc3)CC2)c2c1-c1ccccc1S(=O)(=O)C2,51% (inactive)
12,COc1ccc(C(=O)Nc2nccs2)cc1OC,79% (inactive)
13,COCCCNC(=O)CSc1nc2nc(C)c(Cc3ccccc3Cl)c(C)n2n1,61% (inactive)
14,O=C(CCCCn1c(=O)c2ccccc2n(CC(=O)Nc2ccc(F)cc2F)c1=O)NCc1ccccc1Cl,100% (inactive)
15,COc1cc(C2CC(=O)N(c3ccccc3)C3=C2C(=O)OC3)cc(OC)c1OC (stereo not given),72% (inactive)
16,CCCNC(=O)N1c2ccc(F)cc2CCC1C (stereo not given),87% (inactive)
17,O=c1ccc(-c2ccccc2)nn1Cc1c(F)cccc1Cl,55% (inactive)
18,CCc1ccc(NC(=O)C(NS(=O)(=O)c2cccs2)C(C)C)cc1 (stereo not given),55% (active)
19,Cc1ccc(N(CC(C)C)S(=O)(=O)c2nnc(NC(=O)c3cccs3)s2)cc1,34% (active)
20,CCOc1ccc(Nc2oc(/C=C/c3cc(OC)c(OC)c(OC)c3)nc2C#N)cc1,58% (inactive)
21,COc1ccc(CCNC(=O)Cn2c(=O)n(-c3ccccc3)c(=O)c3c(C)c(C)sc32)cc1OC,84% (active)
22,COc1ccc(-c2noc(CN(C(C)C)S(=O)(=O)c3ccc(Br)cc3)n2)cc1,44% (active)
23,COc1cccc(N2CC(NC(=O)c3ccc4c(c3)OCO4)CC2=O)c1 (stereo not given),92% (inactive)

row,SMILES,survival
1,Cc1ccc2c(c1)N(C(=O)NCc1ccccc1)CCO2,79% (inactive)
2,CCOC(=O)c1c(NC(=O)c2ccc(OC)cc2)sc2c1CCCCC2,2% (active)
3,Cc1cc(Nc2cccc(O)c2)c2cccc(Br)c2n1,61% (active)
4,CCN(CC)C(=O)C1CCN(c2nnc(C)c3c(C)n(-c4ccc(Cl)cc4)nc23)CC1,95% (inactive)
5,Cc1cc(C)cc(-n2ccnc2SCC(=O)Nc2nc3ccc(C)cc3s2)c1,52% (active)
6,Cc1cc(C)cc(NC(=O)c2cccc(N3CCCS3(=O)=O)c2)c1,101% (inactive)
7,CC1CCCN(c2nc(-c3ccccc3O)nc3ccccc23)C1 (stereo not given),-6% (active)
8,COc1ccc(-c2nc3ccccc3o2)cc1NC(=O)c1cc(Br)ccc1OC,40% (active)
9,Cn1c(SCC(=O)O)nc2ccccc21,109% (inactive)
10,CCOc1ccccc1CNC(=O)c1cccc(NC(=O)c2nsc3ccccc23)c1,88% (inactive)
11,COc1ccc(Cn2c(=O)sc3ccccc32)cc1,74% (inactive)
12,Cc1ccccc1C(=O)Nc1sc2c(c1C(=O)N1CCCCC1)CCC(C)C2 (stereo not given),49% (inactive)
13,CCc1ccc(NC(=O)Cn2c(=O)n(-c3cc(C)cc(C)c3)c(=O)c3oc4ccccc4c32)cc1,73% (inactive)
14,O=C(CSc1c2c(nc3ccccc13)CCC2)Nc1ccc(F)cc1F,69% (inactive)
15,CCCOc1ccc(CNC(=O)Cn2ncn3c(cc4sc(CC)cc43)c2=O)cc1,94% (inactive)
16,O=C(Nc1ccc(F)cc1)C1CCN(S(=O)(=O)c2ccc3c(c2)CCCN3C(=O)C2CCC2)CC1,73% (inactive)
17,COc1ccc(S(=O)(=O)Nc2ccc(-c3cn4ccsc4n3)cc2)cc1C,128% (inactive)
18,COc1ccc(C2CC(=O)NC(NC(=O)c3ccc(Br)cc3)=N2)c(OC)c1OC (stereo not given),86% (inactive)
19,Cc1ccc(N2CCN(C(=O)c3cnn(-c4ccc(C)c(C)c4)c3C3CCNCC3)CC2)c(C)c1,55% (inactive)
20,COc1ccc(NC(=O)CC2NCCNC2=O)c(OC)c1 (stereo not given),77% (inactive)
21,Cc1ccc(S(=O)Cc2ccc(C(=O)NCc3ccc(OC(C)C)cc3)o2)cc1 (stereo not given),51% (inactive)
22,CCc1c(C)sc(NC(=O)c2cc(-c3ccc(OC)cc3)on2)c1C#N,50% (active)
